Measurements taken from the supplement of paper PMC13380429.

Tested on: Vero E6 infected with SARS-CoV-2
Test: inhibition of SARS-CoV-2 cytopathic effect; higher = more antiviral protection, active = above 15
Conditions: 48 h

Measured: inhibition of SARS-CoV-2 cytopathic effect

O=c1cc[nH]c(=S)[nH]1 [2-thiouracil]
inactive: 1 nM 3.22% | 8.33 nM 2.55% | 100 nM 2.51% | 833.33 nM 0.11% | 10000 nM -0.68%

COc1ccc(C(C)=O)c(O)c1 [paeonol]
inactive: 1 nM 1.08% | 8.33 nM 1.99% | 100 nM 2.76% | 833.33 nM 0.69% | 10000 nM -4.98%

CN1CCN(C(=O)O[C@H]2c3nccnc3C(=O)N2c2ccc(Cl)cn2)CC1
inactive: 1 nM 0.72% | 8.33 nM 1.71% | 100 nM 2.86% | 833.33 nM 2.34% | 10000 nM 0.85%

CNC(=O)c1ccc2c(c1)CCO[C@H]2CCN1CCN(c2ccc(C(N)=O)cc2)CC1
inactive: 1 nM 1.05% | 8.33 nM -0.55% | 100 nM 1.37% | 833.33 nM -1.27% | 10000 nM 3.34%

O=P(O)(O)C(O)(Cc1cccnc1)P(=O)(O)O [risedronate]
inactive: 1 nM -0.54% | 8.33 nM -1.25% | 100 nM -0.67% | 833.33 nM 3.13% | 10000 nM 1.96%

CCCNC(=O)NS(=O)(=O)c1ccc(Cl)cc1 [chlorpropamide]
inactive: 1 nM 0.91% | 8.33 nM 0.48% | 100 nM -1.08% | 833.33 nM -0.4% | 10000 nM -2.67%

CC(=O)OCC(=O)[C@@]1(O)CC[C@H]2[C@@H]3CCC4=CC(=O)CC[C@]4(C)[C@@]3(F)[C@@H](O)C[C@@]21C
inactive: 1 nM -1.46% | 8.33 nM -0.43% | 100 nM 0.97% | 833.33 nM -0.24% | 10000 nM 0.57%

CN(C)CCCOc1nn(Cc2ccccc2)c2ccccc12 [benzydamine]
inactive: 1 nM 1.21% | 8.33 nM 2.44% | 100 nM 2.33% | 833.33 nM 0.09% | 10000 nM -0.14%
